High-throughput results as filed in PubChem.
Tau fibril ThT = inhibitors of human tau fibril formation, thioflavin T binding. P10636. recombinant tau K18 P301L, heparin-induced fibrillization, ThT fluorescence. Potency, µM (titrated, usually from 57.4 µM), inactives show top-dose activity, negative = inhibition, actives largely listed as inhibitors. 270,000 tested, 2.1% active. AID 1460; also: potency is read from the fitted curve at half-maximal effect; nearly all actives have a fitted effect of over 55% in size
Target sequence (P10636 561-689 P618L limits assumed): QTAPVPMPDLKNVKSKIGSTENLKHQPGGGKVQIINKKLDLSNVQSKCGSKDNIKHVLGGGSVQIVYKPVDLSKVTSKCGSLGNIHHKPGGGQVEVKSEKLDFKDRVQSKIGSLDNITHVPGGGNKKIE
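Heparin-induced fibrillization of the P301L-mutant K18 repeat-domain fragment of human tau was followed by ThT binding in quantitative high-throughput format.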
Tau fluor cs = counter-screen for tau fibril formation inhibitors; tau K18 P301L (four-repeat tau fragment) Alexa594 fluorescence, heparin fibrillization; Potency, µM (highest dose often 57.7 µM), for the others: top-dose activity change, negative = decrease; 280,000 tested, 0.93% active; AID 1463; also: potency is read from the fitted curve at half-maximal effect; nearly all actives have a fitted effect of over 55% in size
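Human K18 P301L tau (15 uM unlabeled plus 0.24 uM Alexa 594-labeled, final) in 100 mM sodium acetate pH 7 was mixed with compound and 20 uM heparin and incubated 6 hr at 37 C.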
FBPA coupling cs = inhibits coupling enzyme system, counter-screen for aldolase hits. coupling enzyme system counterscreen, AmpLite Red fluorescence. 290,000 tested, 0.67% active. AID 2472. activity change, negative = inhibition, % at 58.2 µM, hits read low; in the data active = activity change below about -30%
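Activity here indicates interference with the coupling reaction, not aldolase inhibition. Compounds at 57.5 uM final met coupling enzymes for 10 min at RT; substrate and AmpLite Red detection followed, with a 525/598 nm fluorescence read after 20 min.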
Sfp PPTase inh = blocks B. subtilis Sfp PPTase activity; Biochemical Sfp PPTase activity, qHTS; Potency, µM, for inactives: largest response in the series, negative = inhibition, usual class: inhibitors; 310,000 tested, 3.5% active;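 also: the enzyme is Sfp with the accession as filed and its product quenches rhodamine fluorescence; potency is read from the fitted curve at half-maximal effect; 0% = enzyme reaction without inhibitor and -100% = no enzyme wells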
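Compounds were incubated with enzyme (final 15 nM) for 15 min at room temperature before substrate addition started the reaction. Fluorescence at 525 nm excitation, 598 nm emission was recorded immediately and after 30 minutes.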
Tau fibril FP = inhibitors of human tau fibril formation; K18 P301L tau heparin fibrillization, Alexa594 FP, 6 h; Potency, µM (doses to about 57.7 µM), for the others: at the top dose activity, negative = inhibition, hits mostly inhibitors; 280,000 tested, 0.39% active; AID 1468; also: potency is read from the fitted curve at half-maximal effect; nearly all actives have a fitted effect of over 55% in size
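Compound effects on tau fibrillization are measured by Alexa 594 fluorescence polarization (ex 555, em 632 nm). K18 P301L tau is used at 15 uM with 0.24 uM labeled tracer, and 20 uM heparin induces aggregation over 6 hr at 37 C.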
KDM4E inh = inhibitors of human JMJD2E histone demethylase; B2RXH2; JMJD2E catalytic domain, FDH-coupled NADH fluorescence (FDH is formaldehyde dehydrogenase); Potency, µM (titrated, usually from 57.1 µM), inactives show top-dose activity change, negative = inhibition, actives largely listed as inhibitors; 230,000 tested, 1.6% active; AID 2147; active = well fitted inhibition curve with a large enough effect, not every such curve was filed as active; inconclusive = small, poorly fitted or top-dose-only effect, or another doubt; inactive = no such curve, though single readings can be large or run the other way;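 also: potency is read from the fitted curve at half-maximal effect; 0% = wells with enzyme and -100% = buffer wells without enzyme; nearly all actives have a fitted effect of over 50% in size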
Target sequence (B2RXH2 1-337 limits assumed): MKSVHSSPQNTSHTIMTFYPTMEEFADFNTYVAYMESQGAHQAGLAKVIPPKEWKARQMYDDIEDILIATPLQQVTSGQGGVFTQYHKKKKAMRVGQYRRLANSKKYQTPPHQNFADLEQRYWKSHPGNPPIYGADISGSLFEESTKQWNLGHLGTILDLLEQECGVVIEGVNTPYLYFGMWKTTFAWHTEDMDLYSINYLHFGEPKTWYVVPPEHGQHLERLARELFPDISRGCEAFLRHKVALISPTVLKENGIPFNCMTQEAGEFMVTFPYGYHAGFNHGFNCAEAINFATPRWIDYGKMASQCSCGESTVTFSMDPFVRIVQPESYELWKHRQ
The depositor's hits bear a star; ? = inconclusive; . = no result shown; [ ] = another dose, or the depositor's remark. Hits are enriched below; roughly 5.3% of the tested compounds scored in any of these assays. Unless noted, calls follow the shape of the dose curve; as a rule, active = well fitted curve in the direction sought with a large enough effect; inconclusive = small, poorly fitted or top-dose-only effect, or another doubt; inactive = no such curve, though single readings can be large; an effect the other way counts as inactive or inconclusive. Unless noted, % is scaled to controls: 0 for no effect and ±100 for the full control effect.

SMILES	Tau fibril ThT	Tau fluor cs	FBPA coupling cs	Sfp PPTase inh	Tau fibril FP	KDM4E inh
COC(=O)C[C@H](NC(=O)[C@H](C)NC(=O)[C@@H](NC(=O)OCc1ccccc1)C(C)C)C(=O)CF	-3%	3%	.	29%	-2%	.
Cc1cc(=O)[nH]c2nnc(SCC(=O)Nc3ccc(OC(F)(F)F)cc3)n12	-3%	-7%	.	.	-8%	.
COc1cc(SC#N)ccc1N=Cc1c(C)[nH]n(-c2ccc(Cl)cc2)c1=O	11µM*	-23%	3	0%	?	-6%
COC(=O)c1ccccc1NC(=S)NC(NC(=O)c1ccco1)C(Cl)(Cl)Cl (stereo not given)	-5%	?	2	-3%	?	?
COc1cccc(-c2nc(Oc3cccc(C)c3C)c3ccccc3n2)c1O	-3%	-10%	2	0%	-1%	-1%
COc1ccc(N2CCN(c3ncnc4onc(C)c34)CC2)cc1	?	-19%	.	.	4%	.
O=C(N/N=C/c1ccc(Sc2ccccn2)o1)c1cc2ccccc2cc1O	14µM*	?	5	-1%	-1%	-18%
CCOC(=O)CCN1C(=O)[C@H]2[C@H]3[C@H](O)[C@H](O)C/C(=N/NC(=O)OCc4ccccc4)[C@H]3CC[C@@H]2C1=O	-9%[11.5 µM]	-2%[11.6 µM]	4	14%	4%[11.6 µM]	.
O=C(/C=C/c1ccco1)N1CCN(c2ccc(F)cc2)CC1	.	?	-9	18µM*	-4%	-1%
COc1cc(C(=S)N2CCC(C)CC2)ccc1O	?	-11%	3	45µM*	-9%	-25%
Cc1cc2n(n1)C(c1c[nH]c3ccccc13)Nc1ccccc1-2 (stereo not given)	?	25µM*[quencher]	1	-1%	28µM*	?
Cc1nc2c3cc(F)ccc3n(Cc3ccccc3F)c2s1	?	?	-10	18µM*	?	0%
Cc1csc(NC(=O)c2sc3nc(-c4cccs4)ccc3c2N)n1	7.9µM*	?	-5	-1%	13%	?
CCCCC(CC)CNC(=O)CCCn1c(=O)[nH]c2ccsc2c1=O (stereo not given)	0%	-15%	.	.	-19%	.
CCCN1C(=O)C2(c3ccccc31)c1c(oc3ccc(F)cc3c1=O)C(=O)N2CCCOC(C)C (stereo not given)	-17%	-23%	.	.	-10%	.
COc1ccc(C(=O)CSc2nccn2C)cc1	.	.	1	56µM*	.	.
Cc1ccc(NC(=O)CSc2nnc3nc(C)cc(C)n23)cc1	-9%	-12%	.	.	-2%	.
O=C(NC1CC(=O)N(c2ccc(F)cc2)C1)C1CCCC1 (stereo not given)	-2%	-6%	.	.	-10%	.
CCN1C/C(=C\c2cccc(C)c2)c2nc3ccccc3c(C(=O)O)c2C1	-15%	-12%	-12	79µM*	-7%	?
c1coc(-c2nc3ccccc3nc2-c2ccco2)c1	16µM*	?	-38*	14µM*	?	?
Cc1ccc(C)c(/C=C/C(=O)c2ccccc(=O)c2O)c1	22µM*	?	-1	?	?	22µM*
Cc1ccc([N+](=O)[O-])cc1N/C=C/C(=O)c1ccco1	?	-10%	-5	-18%	-5%	6%
O=C(O)CC/C(=N\Nc1ccc(S(=O)(=O)N2CCOCC2)cc1[N+](=O)[O-])c1cccs1	11µM*	-17%	10	1%	6%	?
Cc1ccc(/C=C/C(=O)c2ccccc(=O)c2O)c(C)c1	?	-10%	-5	?	-4%	28µM*
CCc1nn(CCCC(=O)N2CCN(c3cc(Cl)ccc3C)CC2)c(=O)c2cc3occc3n12	?	-9%	.	.	5%	.
SMILES	Tau fibril ThT	Tau fluor cs	FBPA coupling cs	Sfp PPTase inh	Tau fibril FP	KDM4E inh
O=C(O)c1ccc(NC2=C(n3nnc4ccccc43)C(=O)c3ccccc3C2=O)cc1	?	-21%	-33*	7%	-14%	-11%
S=C(c1ccc(-c2ccccc2Cl)o1)N1CCCCC1	?	-17%	3	40µM*	?	-3%
CN(C)c1nc(C=C(C#N)C#N)c(Cl)n1-c1ccc(F)cc1	14µM*	-29%	0	8%	?	-2%
COc1cc2oc(=O)c(CC(=O)NCCc3ccccc3)c(C)c2cc1Cl	4%	2%	.	.	-4%	.
CC1=CC(C)(C)Nc2ccc(OS(=O)(=O)c3ccc(C)cc3)cc21	8.9µM*	5µM*[quencher]	-9	-6%	?	1%
O=C(Nc1nnc(Cc2ccccc2)s1)C1CCN(C(=O)c2ccco2)CC1	.	.	3	50µM*	.	.
Cc1ccc(CSc2nc3c(c(=O)[nH]c(=O)n3C)n2CCC(C)C)cc1	-14%	6%	2	0%	12%	6%
COc1ccc(Nc2nc(-c3ccccc3)nc3ccccc23)cc1	.	.	0	3%	.	.
O=C(O)CN1C(=O)/C(=C\c2cn(CC(=O)N3CCOCC3)c3ccccc23)SC1=S	?	-6%	7	-24%	-2%	?
COc1ccccc1C(=O)Nc1cc2c(cc1C(=O)O)OCCCO2	.	.	5	31%	.	.
O=C(NCc1ccccc1F)c1cccc(NC(=O)N2CCSc3ncccc32)c1	2%	-8%	.	.	-3%	.
CCn1c(=S)[nH]c2ccccc21	-4%	-2%	-1	-9%	4%	-5%
Cc1ccccc1C(=O)Nc1ccc(-c2nc3ccc(C(=O)c4ccccc4)cc3[nH]2)cc1	-5%	?	-1	16%	28µM*	?
CCCOc1ccc(C2C(C(=O)c3ccc(C)o3)=C(O)C(=O)N2Cc2ccco2)cc1OCC (stereo not given)	.	.	4	-10%	.	.
NOCc1ccccc1	.	.	-2	-13%	.	.
NC(=O)c1ccc(N=Nc2c(O)c3ccccc3[nH]c2=O)cc1	0.5µM*	-19%	3	-8%	?	2%
COc1cccc(-c2cn3nc4c(nc3n2)CCCC4)c1	14µM*	-29%	-13	79µM*	?	22µM*
Cc1ccn2c(Nc3ccccc3)c(-c3c[nH]c4ccccc34)nc2c1	?	11µM*[quencher]	.	.	?	.
COc1ccccc1-c1noc(CCC(=O)Nc2ccc(C)cc2C)n1	-8%	-11%	.	.	?	.
CC(C)NC(=O)c1sc2nc3c(c(-c4cccs4)c2c1N)CN(C)CC3	?	-20%	1	-6%	-3%	-30%
CCOc1ccc(/C=C2\SC(=S)N(NS(=O)(=O)c3ccccc3)C2=O)cc1OC	14µM*	-6%	8	-24%	8%	-7%
CC(=O)c1cccc(Nc2nc(N3CCOCC3)nc(N3CCOCC3)n2)c1	.	.	.	19%	.	.
